In the supplement of paper PMC10338343:
± gives the standard deviation.

Experiments:
[1] = test system: MILI (PIWIL2) piRISC loaded with piRNA #1 (26 nt); assay: pre-steady-state target cleavage rate (min^-1); guide: piRNA #1 5'p-UGAGGUAGUAGGUUGUAUAGUAUCCA; higher = faster piRNA-guided slicing of the target; conditions: auxiliary factor: 500 nM mouse GTSF1
Outline: (§1)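 In Cleave-'n-Seq, a transcribed, DNA-blocked target RNA library (0.1 nM) was combined with 1 nM active affinity-purified piRISC bearing one synthetic guide, with or without 500 nM GTSF1 partner protein. Reactions ran in HEPES–potassium acetate buffer at 33 °C for 0–8 or 0–960 min. Uncleaved targets were sequenced and normalised to depth and to weakly complementary targets, three trials were pooled, and k3 was capped at 0.0001 min^-1. The pre-steady-state cleavage rate was obtained by fitting a burst-and-steady-state model.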

[2] = test system: EfPiwi piRISC loaded with piRNA #1 (26 nt); assay: pre-steady-state target cleavage rate (min^-1); auxiliary factor: 500 nM Ephydatia muelleri Gtsf1; guide: piRNA #1 5'p-UGAGGUAGUAGGUUGUAUAGUAUCCA; MIWI and MILI are mouse PIWI proteins and EfPiwi is from a freshwater sponge; tags in brackets are library labels; higher = faster piRNA-guided slicing of the target
Outline: as §1

Row | Sequence | pre-steady-state target cleavage rate [1] | pre-steady-state target cleavage rate [2]
1 | GGAGACCUUAGUAUACAACCUACUACCUCA | 0.0889 ± 0.0097 | 0.0563 ± 0.02
2 | GGAGACCUUACAUAUACAACCUACUACCUCA | 0.0595 ± 0.012 | 0.00546 ± 0.0041
3 | GGAGAGGAUACUAUACAACCUACUACCUGA | 0.0731 ± 0.011 | 0.00647 ± 0.0028
4 | GGAGACGAUACUAUACAACCUACUACCCCA | 0.144 ± 0.025 | 0.00536 ± 0.0014
5 | GGAGUGGUUACUAUACAACCUACUUCCUCA | 0.0036 ± 0.002 | 0.0027 ± 0.0013
6 | GGAGUGGAUACUUUACAACGUACUACCUCA | 0.0295 ± 0.0029 | 0.00254 ± 0.0014
7 | GGAGACCUUACUAUACAACCUACUUCCUCA | 0.0805 ± 0.016 | 0.0038 ± 0.0028
8 | GGAGAGGAUCCUAUACAACCUACUACCUCA | 0.164 ± 0.025 | 0.0886 ± 0.046
9 | GGAGACGAUACUAUACAAGCUUCUACCUCA | 0.0442 ± 0.0052 | 0.0034 ± 0.0019
10 | GGAGACCUUACUAUACAACCUACUACCUCA [g2:g22:cont:t1A] | 0.165 ± 0.018 | 0.0238 ± 0.0084
11 | GGAGUGGUUACUAUACAACCUACUACCUCA | 0.186 ± 0.0089 | 0.00957 ± 0.004
12 | GGAGACCUAUCUAUACAACCUACUACCUACA | 0.0858 ± 0.015 | 0.00445 ± 0.0039
13 | GGAGACCUUACUCUACAACCUACUACCUCA | 0.202 ± 0.02 | 0.0532 ± 0.019
14 | GGAGUGGAUACUAUACAACCUACUACUCA | 0.0385 ± 0.0084 | 0.00563 ± 0.0029
15 | GGAGAGGAUACUAUACAACCUACUACCUA | 0.104 ± 0.013 | 0.217 ± 0.081
16 | GGAGACCUAUCUCUACAACCUACUACCUCA | 0.0688 ± 0.0068 | 0.00937 ± 0.0045
17 | GGAGACGAUACUAUACAACAUACUACCUCA | 0.0988 ± 0.0095 | 0.00522 ± 0.0024
18 | GGAGACCAUACUAUACAAGCUACUACCUCA | 0.253 ± 0.02 | 0.00377 ± 0.0015
19 | GGAGUCGAUACUAUACAACCUACUAGCUCA | 0.0244 ± 0.0057 | 0.00304 ± 0.0019
20 | GGAGAGGAUACUAUACAACCUAGUACCUCA | 0.00636 ± 0.0033 | 0.00393 ± 0.0016

Row | Sequence | pre-steady-state target cleavage rate [1] | pre-steady-state target cleavage rate [2]
21 | GGAGACCUAUCUAUACAAGCUACUACGUCA | 0.112 ± 0.012 | 0.00274 ± 0.0026
22 | GGAGACCUUACAUACAACCUACUACCUCA | 0.0259 ± 0.0067 | 0.00863 ± 0.0045
23 | GGAGACCAUACUAUACAACCUACUACGAGA | 0.0759 ± 0.019 | 0.00579 ± 0.0027
24 | GGAGACGAUACUUUACAAGCUACUACCUCA | 0.235 ± 0.015 | 0.00342 ± 0.0026
25 | GGAGACGAUACUAUACAACCUAGCUACCUCA | 0.0598 ± 0.0083 | 0.00543 ± 0.0023
26 | GGAGACCUUACUAUACAGCCUACUACCUCA | 0.116 ± 0.012 | 0.068 ± 0.028
27 | GGAGAGGAUACUAUAGAACCUACUACGUCA | 0.0326 ± 0.0058 | 0.00228 ± 0.0021
28 | GGAGUGGAUACUAUACAACCUUCUACCACA | 0.00348 ± 0.0024 | 0.00272 ± 0.0016
29 | GGAGACCUAUGUCAUACAACCUACUACCUCA | 0.0265 ± 0.008 | 0.00679 ± 0.0034
30 | GGAGACCAUUGAAUACAACCUACUACCUCA | 0.0121 ± 0.0038 | 0.00581 ± 0.0033
31 | GGAGAGGAUACUAAACAACCUACUAGCUCA | 0.0547 ± 0.012 | 0.00242 ± 0.0017
32 | GGAGACCAUACUAUACAACCUACUGACCUCA | 0.0765 ± 0.017 | 0.0102 ± 0.0061
33 | GGAGAGGAUACUAUACAACCUCUACCUCA | 0.0184 ± 0.0033 | 0.00619 ± 0.0034
34 | GGAGACCAUAUAUACAACCUACUACCUCA | 0.05 ± 0.0081 | 0.00541 ± 0.0043
35 | GGAGACGAUACAAAACAACCUACUACCUCA | 0.149 ± 0.018 | 0.00359 ± 0.0033
36 | GGAGUGGAUACUAUACAAACUACUACCUCA | 0.195 ± 0.015 | 0.0127 ± 0.0051
37 | GGAGACCAGUACUAUACAACCUACUACCUCA | 0.177 ± 0.021 | 0.0152 ± 0.0063
38 | GGAGACCUAUCUAUACAACCUACAACCUCA | 0.0886 ± 0.013 | 0.00366 ± 0.0032
39 | GGAGACGAUUCUAUUCAACCUACUACCUCA | 0.231 ± 0.014 | 0.00706 ± 0.0046
40 | GGAGACGAUCACUAUACAACCUACUACCUCA | 0.131 ± 0.019 | 0.0768 ± 0.029

Row | Sequence | pre-steady-state target cleavage rate [1] | pre-steady-state target cleavage rate [2]
41 | GGAGUAGAUACUAUACAACCUACUACCUCA | 0.186 ± 0.0093 | 0.158 ± 0.057
42 | GGAGACGAUACUAUACUACGUACUACCUCA | 0.0345 ± 0.004 | 0.00413 ± 0.0027
43 | GGAGACCUUUCUAUACAACCUAGUACCUCA | 0.0267 ± 0.0078 | 0.00465 ± 0.0038
44 | GGAGUGGAUACUAUACAACCUACUACCUCC [g2:g26:cont:t1C] | 0.188 ± 0.0099 | 0.105 ± 0.037
45 | GGAGAGGAUACUAUACAACCUCACUACCUCA | 0.00456 ± 0.0027 | 0.00378 ± 0.0026
46 | GGAGUGGAUACUAUACAACCUACUACAUCA | 0.0416 ± 0.0072 | 0.00707 ± 0.0031
47 | GGAGACCAUACUAUACAACCUACUCCCUCA | 0.106 ± 0.017 | 0.00669 ± 0.0039
48 | GGAGACCUAACAUACAACCUACUACCUCA | 0.0208 ± 0.009 | 0.0097 ± 0.005
49 | GGAGACCUUACUAGACAACCUACUACCUCA | 0.155 ± 0.015 | 0.0104 ± 0.0051
50 | GGAGUGGAUACGAUACAACCUACUACCUCA | 0.176 ± 0.011 | 0.0121 ± 0.0053
51 | GGAGACGAUACUAUAACAACCUACUACCUCA | 0.142 ± 0.012 | 0.00793 ± 0.0029
52 | GGAGACCUAACUAUACAACGUACUACCACA | 0.0131 ± 0.0058 | 0.0055 ± 0.0049
53 | GGAGAGGAUACAAUACAACCAACUACCUCA | 0.00985 ± 0.0026 | 0.00366 ± 0.0019
54 | GGAGAGGAUACUAUUCAACCAACUACCUCA | 0.00614 ± 0.0021 | 0.00354 ± 0.0021
55 | GGAGUGGACUACUAUACAACCUACUACCUCA | 0.156 ± 0.01 | 0.0107 ± 0.0041
56 | GGAGAGGAUACUAUACAACCUACUACCUUA | 0.19 ± 0.018 | 0.204 ± 0.073
57 | GGAGAGGAUACUAUACAACCUAGCUACCUCA | 0.0538 ± 0.0062 | 0.0038 ± 0.0017
58 | GGAGAGGAUCACUAUACAACCUACUACCUCA | 0.086 ± 0.019 | 0.00867 ± 0.0051
